Source: PubChem BioAssay (NCI)
Compounds without any hit were thinned out: in the full panel of roughly 83,000, 20% have a hit.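 Step 1: grow cells in 96-well plates. Step 2: add test compound at a single concentration. Step 3: incubate 48 h. Step 4: record percent growth.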 A number with no mark means an inactive call. Activity calls are given as the source filed them. Rule for the calls: active = growth percent below 10; inactive = the rest.

What was measured:
Experiment in all cases: NCI-60 one-dose screen, 48 h (100 = growth as untreated, 0 = no growth, -100 = all killed)
Conditions in all cases: 10 µM unless noted
[1] = tested on: SR leukemia
[2] = tested on: RPMI-8226 leukemia
[3] = tested on: OVCAR-8 ovarian
[4] = tested on: OVCAR-5 ovarian
[5] = tested on: OVCAR-4 ovarian
[6] = tested on: SK-OV-3 ovarian
[7] = tested on: IGROV1 ovarian
[8] = tested on: OVCAR-3 ovarian
[9] = tested on: HS 578T breast
[10] = tested on: NCI/ADR-RES ovarian
[11] = tested on: T-47D breast
[12] = tested on: BT-549 breast
[13] = tested on: MDA-MB-435 melanoma
[14] = tested on: SW-620 colon
[15] = tested on: MCF7 breast
[16] = tested on: HCT-116 colon
[17] = tested on: HCC-2998 colon
[18] = tested on: KM12 colon

Compound | growth [1] | growth [2] | growth [3] | growth [4] | growth [5] | growth [6] | growth [7] | growth [8] | growth [9] | growth [10] | growth [11] | growth [12] | growth [13] | growth [14] | growth [15] | growth [16] | growth [17] | growth [18]
CCN1C(=O)N(CC)C2C1NN=c1s/c(=C\c3cnc(C)n3C)c(=O)n12 (stereo unspecified) | 25.3% | 20.1% | 14.8% | 35.2% | 52% | 27.9% | 35.1% | -17.6% (active) | -1.81% (active) | 75.4% | 24.9% | 50.1% | -69.1% (active) | 9.38% (active) | 14.5% | 23.2% | 45.6% | 16.1%
CCN1C(=O)N(CC)C2C1NN=c1s/c(=C\c3ccc[nH]3)c(=O)n12 (stereo unspecified) | 16.3% | 15.5% | 11.2% | 22.2% | 50.6% | 27.1% | 28.8% | -25.3% (active) | 7.95% (active) | 8.11% (active) | 31% | 51.2% | -57% (active) | 16.9% | 17.6% | 17% | 33.1% | 8.23% (active)
N#Cc1ccc(O)c(C2=NCC(Cc3ccccc3)O2)c1 (stereo unspecified) | 60.8% | 55.3% | 37% | 79.7% | 22.3% | 50.9% | 43.2% | 16.1% | 90.7% | 0.317% (active) | -1.96% (active) | 37.7% | 64.5% | 40.2% | 39% | 14.9% | 72.3% | 40.9%
CC1(C)N=C(N)N=C(N)N1c1ccc(CCCCc2ccccc2)c(Cl)c1 | -8.35% (active) | 4.29% (active) | 26.1% | 28.5% | 20.6% | 38.1% | -24.4% (active) | -10.6% (active) | 36.4% | 54.8% | 15.8% | -16% (active) | 27.8% | 20.5% | 1.84% (active) | 13.9% | -43.9% (active) | -79.7% (active)
O=C(NC1CC(F)C1)c1cc2cccnc2n1-c1ccc(Cl)c(Cl)c1 (stereo unspecified) | 104% | 95.6% | 95.4% | 94.8% | 95.4% | 104% | 86.7% | 102% | 99.2% | 90.1% | 82.6% | 101% | 119% | 98.4% | 98.3% | 94.7% | 104% | 98.5%
O=C1C(Nc2ccccn2)=C(I)C(=O)c2ncccc21 | 2% (active) | -15.5% (active) | -15.3% (active) | -55.3% (active) | -53.3% (active) | -44.9% (active) | -67.5% (active) | -48.4% (active) | -10.1% (active) | -7.85% (active) | -42.5% (active) | -68.5% (active) | -82.2% (active) | -64.6% (active) | -58.7% (active) | -62.2% (active) | 53.1% | -26.1% (active)
CCN(CC)CCN1C(=O)c2c(c(C)c3c(oc4ccc(OC)cc43)c2C)C1=O | 110% | 92.5% | 79.9% | 88.9% | 103% | 111% | 87.2% | 115% | 101% | 82.6% | 110% | 116% | 104% | 92.2% | 94.8% | 83.7% | 100% | 99.5%
COc1ccc(NC(=O)Nc2ccc(OCCCCCC(=O)NO)cc2)cc1 | 71.6% | 97.8% | 87.8% | 113% | 122% | 97.1% | 115% | 103% | 94.1% | 99.6% | 107% | 99.5% | 94% | 99.7% | 98.3% | 92.3% | 110% | 103%
S=C(c1ccc2c(c1)OCO2)N1CCN(c2cccc(Cl)c2)CC1 | 11.9% | 24.6% | 38.8% | 44% | 46.3% | 20.6% | 37% | -33.7% (active) | -1.66% (active) | -13% (active) | 11.6% | 52.4% | -37.7% (active) | 4.12% (active) | -0.55% (active) | 13.7% | -13.1% (active) | 12.6%
CN1CCN(CCCOc2cccc3nc(Nc4ccc(F)c(F)c4)ccc23)CC1 | 0.217% (active) | -14.5% (active) | 24.5% | -20.9% (active) | 39.3% | 24.2% | -12.4% (active) | 8.36% (active) | 16.8% | 12.1% | 19.4% | 52.8% | -81.5% (active) | -90.3% (active) | -87.6% (active) | -41.2% (active) | -83.8% (active) | -77.3% (active)
COC(=O)c1nc(-c2ccccc2)oc1S(=O)(=O)NCC(c1ccc(Cl)cc1)N1CCOCC1 (stereo unspecified) | 1.88% (active) | 7.86% (active) | 65% | 77.7% | 86.2% | 97% | 61.1% | 35.1% | 85.8% | 97.9% | 53.5% | 56% | 64.8% | 18.7% | 31.7% | 62.2% | 121% | 89%
CSc1nc(C)c([N+](=O)[O-])c(N)n1 | 96.3% | 78.4% | 100% | 118% | 104% | 85.1% | 110% | 114% | 104% | 102% | 107% | 98.9% | 107% | 104% | 94.3% | 91.1% | 114% | 99.5%
CCN(CC)CCCOc1ccc2ncnc(Nc3ccc(Oc4cccc(C(F)(F)F)c4)c(Cl)c3)c2c1 | -3.44% (active) | -29.8% (active) | 16.9% | 5.73% (active) | 7.23% (active) | 13.4% | -52.6% (active) | -34.8% (active) | -32.8% (active) | 2.21% (active) | 18.7% | 81.4% | -85.7% (active) | -87% (active) | -45.2% (active) | -10.1% (active) | -85.4% (active) | -24.3% (active)
Cc1ccc2c(-n3nc(C#N)c(C#N)c3N)cc(=O)[nH]c2c1 | 90.5% | 101% | 85.9% | 99.2% | 89% | 74.5% | 64.1% | 91.2% | 107% | 110% | 77% | 86.9% | 107% | 99.3% | 85.1% | 76% | 139% | 94.8%
CCN1C(=O)N(CC)C2C1NN=c1s/c(=C3\C(=O)N(CCC(C)C)c4ccccc43)c(=O)n12 (stereo unspecified) | 16.7% | 17% | 9.81% (active) | 34.1% | 45.5% | 43.7% | 19.4% | 3.23% (active) | 15% | 8.98% (active) | 80.2% | 11.6% | -31.3% (active) | 31.7% | 14.9% | 10.6% | 11.6% | 17.6%
Nc1nc(NC(=O)Nc2ccc(C(=O)O)cc2)nn1-c1ccc(S(N)(=O)=O)cc1 | 99.5% | 102% | 86.8% | 95.9% | 103% | 107% | 94% | 95.7% | 88.1% | 103% | 102% | 91.3% | 98.2% | 87.7% | 98.7% | 95.4% | 107% | 89.6%
CN(C)c1ccc(-c2nc(-c3ccccc3)c(-c3ccccc3)[nH]2)cc1 | 88.2% | 90% | 96.9% | 122% | 94% | 83.1% | 91.6% | 114% | 103% | 95% | 79.3% | 104% | 89.7% | 108% | 83.1% | 86.7% | 117% | 96.1%
